# According to PubChem BioAssay AID1159580 (chemical genetic matrix, 2015):
# The whole screen tested about 5,500 compounds, of which about 2,000 (36%) were called active. Roughly 18% stayed inconclusive and do not appear here. The list shows a part of the results. Unmarked numbers belong to inactive results. No stated cut-off is given here; in the data, active means normalized growth mostly below about 0.91 (no sharp cut-off); inconclusive means no clear call, values can overlap the other calls; inactive means mostly above about 0.92.
# Experiment: chemical genetic growth profiling, strain panel (AID 1159580);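 further: tested at 20 µM; growth read once vehicle control cultures reached saturation at 30 °C; 1 = growth at the plate median or of vehicle wells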
# Conditions: growth OD
structure (smiles),measurement,setting,value
COc1ccc(C(=O)CC(=O)c2ccc(C(C)(C)C)cc2)cc1,normalized growth,"S. cerevisiae deletion strains, locus YJR075W, strain HOC1, stronger effect = lower value",0.936
same,normalized growth,"S. cerevisiae deletion strains, locus YKL009W, strain mrt4, stronger effect = lower value",1.02
same,normalized growth,"S. cerevisiae deletion strains, locus YKL068W, stronger effect = lower value",0.996
same,normalized growth,"S. cerevisiae deletion strains, locus YKL085W, strain MDH1 (second series), stronger effect = lower value",0.989
same,normalized growth,"S. cerevisiae deletion strains, locus YKL085W, strain MDH1, stronger effect = lower value",0.989
same,normalized growth,"S. cerevisiae deletion strains, locus YKL160W, strain elf1, stronger effect = lower value",0.982
same,normalized growth,"S. cerevisiae deletion strains, locus YKL190W, strain CNB1, stronger effect = lower value",0.986
same,normalized growth,"S. cerevisiae deletion strains, locus YKR001C, strain vps1, stronger effect = lower value",1
same,normalized growth,"S. cerevisiae deletion strains, locus YKR026C, strain gcn3, stronger effect = lower value",0.988
same,normalized growth,"S. cerevisiae deletion strains, locus YKR091W, strain srl3, stronger effect = lower value",0.99
same,normalized growth,"S. cerevisiae deletion strains, locus YLL001W, strain dnm1, stronger effect = lower value",0.998
same,normalized growth,"S. cerevisiae deletion strains, locus YLL026W, stronger effect = lower value",0.998
same,normalized growth,"S. cerevisiae deletion strains, locus YLL041C, strain sdh2, stronger effect = lower value",0.972
same,normalized growth,"S. cerevisiae deletion strains, locus YLR027C, strain aat2, stronger effect = lower value",0.988
same,normalized growth,"S. cerevisiae deletion strains, locus YLR039C, strain RIC1, stronger effect = lower value",0.884
same,normalized growth,"S. cerevisiae deletion strains, locus YLR058C, strain SHM2, stronger effect = lower value",1.01
same,normalized growth,"S. cerevisiae deletion strains, locus YLR102C, strain apc9, stronger effect = lower value",1
same,normalized growth,"S. cerevisiae deletion strains, locus YLR113W, strain HOG1, stronger effect = lower value",0.969
same,normalized growth,"S. cerevisiae deletion strains, locus YLR221C, strain rsa3, stronger effect = lower value",0.937
same,normalized growth,"S. cerevisiae deletion strains, locus YLR258W, strain gsy2, stronger effect = lower value",0.971
same,normalized growth,"S. cerevisiae deletion strains, locus YLR262C, strain YPT6 (second series), stronger effect = lower value",0.801 (active)
same,normalized growth,"S. cerevisiae deletion strains, locus YLR262C, strain YPT6, stronger effect = lower value",0.903
same,normalized growth,"S. cerevisiae deletion strains, locus YLR268W, strain sec22, stronger effect = lower value",1
same,normalized growth,"S. cerevisiae deletion strains, locus YLR320W, strain mms22, stronger effect = lower value",0.956
same,normalized growth,"S. cerevisiae deletion strains, locus YLR330W, strain CHS5, stronger effect = lower value",1
same,normalized growth,"S. cerevisiae deletion strains, locus YLR342W, strain FKS1 (second series), stronger effect = lower value",1.1
same,normalized growth,"S. cerevisiae deletion strains, locus YLR342W, strain FKS1, stronger effect = lower value",0.992
same,normalized growth,"S. cerevisiae deletion strains, locus YLR357W, strain rsc2, stronger effect = lower value",1.03
same,normalized growth,"S. cerevisiae deletion strains, locus YLR370C, strain arc18, stronger effect = lower value",1
same,normalized growth,"S. cerevisiae deletion strains, locus YLR371W, strain rom2, stronger effect = lower value",1.01
same,normalized growth,"S. cerevisiae deletion strains, locus YLR384C, strain iki3, stronger effect = lower value",1.01
same,normalized growth,"S. cerevisiae deletion strains, locus YLR418C, strain cdc73, stronger effect = lower value",0.952
same,normalized growth,"S. cerevisiae deletion strains, locus YML016C, strain PPZ1, stronger effect = lower value",1
same,normalized growth,"S. cerevisiae deletion strains, locus YML032C, strain rad52, stronger effect = lower value",1
same,normalized growth,"S. cerevisiae deletion strains, locus YML120C, strain ndi1, stronger effect = lower value",1
same,normalized growth,"S. cerevisiae deletion strains, locus YML124C, strain tub3, stronger effect = lower value",1
same,normalized growth,"S. cerevisiae deletion strains, locus YMR058W, strain fet3, stronger effect = lower value",0.996
same,normalized growth,"S. cerevisiae deletion strains, locus YMR078C, strain ctf18, stronger effect = lower value",1.01
same,normalized growth,"S. cerevisiae deletion strains, locus YMR125W, strain sto1, stronger effect = lower value",0.977
same,normalized growth,"S. cerevisiae deletion strains, locus YMR129W, stronger effect = lower value",0.983
same,normalized growth,"S. cerevisiae deletion strains, locus YMR205C, strain PFK2, stronger effect = lower value",0.97
same,normalized growth,"S. cerevisiae deletion strains, locus YMR223W, strain ubp8, stronger effect = lower value",1
same,normalized growth,"S. cerevisiae deletion strains, locus YMR231W, strain pep5, stronger effect = lower value",1.02
same,normalized growth,"S. cerevisiae deletion strains, locus YMR263W, strain SAP30, stronger effect = lower value",0.988
same,normalized growth,"S. cerevisiae deletion strains, locus YMR307W, strain GAS1, stronger effect = lower value",0.746
same,normalized growth,"S. cerevisiae deletion strains, locus YNL067W, strain RPL9B, stronger effect = lower value",0.912
same,normalized growth,"S. cerevisiae deletion strains, locus YNL071W, strain lat1, stronger effect = lower value",0.998
same,normalized growth,"S. cerevisiae deletion strains, locus YNL128W, strain TEP1, stronger effect = lower value",0.98
same,normalized growth,"S. cerevisiae deletion strains, locus YNL153C, strain GIM3, stronger effect = lower value",0.996
same,normalized growth,"S. cerevisiae deletion strains, locus YNL183C, strain NPR1, stronger effect = lower value",0.958
same,normalized growth,"S. cerevisiae deletion strains, locus YNL209W, strain ssb2, stronger effect = lower value",1.02
same,normalized growth,"S. cerevisiae deletion strains, locus YNL233W, strain BNI4, stronger effect = lower value",0.995
same,normalized growth,"S. cerevisiae deletion strains, locus YNL248C, strain rpa49, stronger effect = lower value",0.963
same,normalized growth,"S. cerevisiae deletion strains, locus YNL250W, strain rad50, stronger effect = lower value",0.993
same,normalized growth,"S. cerevisiae deletion strains, locus YNL271C, strain bni1, stronger effect = lower value",1
same,normalized growth,"S. cerevisiae deletion strains, locus YNL298W, strain CLA4, stronger effect = lower value",1.02
same,normalized growth,"S. cerevisiae deletion strains, locus YNL307C, strain MCK1, stronger effect = lower value",1.01
same,normalized growth,"S. cerevisiae deletion strains, locus YNL322C, strain KRE1 (second series), stronger effect = lower value",1.01
same,normalized growth,"S. cerevisiae deletion strains, locus YNL322C, strain KRE1, stronger effect = lower value",0.994
same,normalized growth,"S. cerevisiae deletion strains, locus YNR049C, strain mso1, stronger effect = lower value",0.987
same,normalized growth,"S. cerevisiae deletion strains, locus YNR052C, strain pop2, stronger effect = lower value",1.01
same,normalized growth,"S. cerevisiae deletion strains, locus YOL006C, strain TOP1, stronger effect = lower value",0.82
same,normalized growth,"S. cerevisiae deletion strains, locus YOL012C, strain htz1",1.06
same,normalized growth,"S. cerevisiae deletion strains, locus YOL147C, strain pex11, stronger effect = lower value",1
same,normalized growth,"S. cerevisiae deletion strains, locus YOR001W, strain rrp6, stronger effect = lower value",0.979
same,normalized growth,"S. cerevisiae deletion strains, locus YOR061W, strain CKA2, stronger effect = lower value",1
same,normalized growth,"S. cerevisiae deletion strains, locus YOR069W, strain VPS5, stronger effect = lower value",1
same,normalized growth,"S. cerevisiae deletion strains, locus YOR070C, strain gyp1, stronger effect = lower value",0.986
same,normalized growth,"S. cerevisiae deletion strains, locus YOR080W, strain dia2, stronger effect = lower value",1.01
same,normalized growth,"S. cerevisiae deletion strains, locus YOR083W, strain WHI5, stronger effect = lower value",0.98
same,normalized growth,"S. cerevisiae deletion strains, locus YOR106W, strain vam3, stronger effect = lower value",0.904
same,normalized growth,"S. cerevisiae deletion strains, locus YOR136W, strain idh2, stronger effect = lower value",0.99
same,normalized growth,"S. cerevisiae deletion strains, locus YOR144C, strain elg1, stronger effect = lower value",1
same,normalized growth,"S. cerevisiae deletion strains, locus YOR184W, strain ser1, stronger effect = lower value",0.955
same,normalized growth,"S. cerevisiae deletion strains, locus YOR231W, strain MKK1, stronger effect = lower value",1.01
same,normalized growth,"S. cerevisiae deletion strains, locus YOR265W, strain rbl2, stronger effect = lower value",0.998
same,normalized growth,"S. cerevisiae deletion strains, locus YOR270C, strain vph1, stronger effect = lower value",0.827
same,normalized growth,"S. cerevisiae deletion strains, locus YOR290C, strain snf2, stronger effect = lower value",0.991
same,normalized growth,"S. cerevisiae deletion strains, locus YOR316C, strain cot1, stronger effect = lower value",1
same,normalized growth,"S. cerevisiae deletion strains, locus YPL051W, strain arl3, stronger effect = lower value",0.992
same,normalized growth,"S. cerevisiae deletion strains, locus YPL055C, strain LGE1, stronger effect = lower value",0.88
same,normalized growth,"S. cerevisiae deletion strains, locus YPL078C, strain atp4, stronger effect = lower value",0.998
same,normalized growth,"S. cerevisiae deletion strains, locus YPL106C, strain sse1, stronger effect = lower value",1
same,normalized growth,"S. cerevisiae deletion strains, locus YPL240C, strain hsp82, stronger effect = lower value",0.995
same,normalized growth,"S. cerevisiae deletion strains, locus YPL241C, strain CIN2, stronger effect = lower value",0.988
same,normalized growth,"S. cerevisiae deletion strains, locus YPL256C, strain CLN2, stronger effect = lower value",1
same,normalized growth,"S. cerevisiae deletion strains, locus YPR119W, strain clb2, stronger effect = lower value",0.998
same,normalized growth,"S. cerevisiae deletion strains, locus YPR141C, strain kar3, stronger effect = lower value",0.996
same,normalized growth,"S. cerevisiae deletion strains, locus YPR163C, strain tif3, stronger effect = lower value",1.01
same,normalized growth,"S. cerevisiae deletion strains, locus YPR167C, strain met16, stronger effect = lower value",1
same,normalized growth,"S. cerevisiae deletion strains, strain wtn01, stronger effect = lower value",0.996
same,normalized growth,"S. cerevisiae strains, strain wild type, stronger effect = lower value",0.975
